This is an account of results in PMC7862700, “An all-to-all approach to the identification of sequence-specific readers for epigenetic DNA modifications on cytosine”.

Assay in all cases: DAPPL (digital affinity profiling via proximity ligation, sequencing); 10 mM Tris-HCl pH 7.5, 50 mM NaCl, 1 mM DTT, 4% glycerol, room temperature, 30 min; GST-TFs on glutathione beads, 16-mer random dsDNA library, 0.1% formaldehyde crosslink after washing; high values mean tight binding
For assay [1], the target named is T1, FLI1 (Homo sapiens, UniProt Q01543 1-452).
T1 sequence: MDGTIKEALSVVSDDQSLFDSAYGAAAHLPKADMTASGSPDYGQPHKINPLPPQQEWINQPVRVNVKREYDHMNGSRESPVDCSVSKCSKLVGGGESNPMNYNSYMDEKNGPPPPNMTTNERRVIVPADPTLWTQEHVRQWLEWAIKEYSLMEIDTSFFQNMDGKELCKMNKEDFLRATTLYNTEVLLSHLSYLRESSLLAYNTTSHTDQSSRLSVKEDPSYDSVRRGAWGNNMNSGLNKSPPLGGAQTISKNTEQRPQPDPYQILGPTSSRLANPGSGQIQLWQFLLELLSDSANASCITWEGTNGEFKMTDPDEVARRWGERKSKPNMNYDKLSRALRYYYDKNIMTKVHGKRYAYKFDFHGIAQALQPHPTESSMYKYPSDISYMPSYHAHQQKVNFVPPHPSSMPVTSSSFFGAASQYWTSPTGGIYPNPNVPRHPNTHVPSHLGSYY
The conditions noted are these: protein: recombinant; tags: N-terminal GST; dsDNA, one strand shown. In a few lines: (§1)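 Binding signal is each hexamer's read frequency for a factor divided by its frequency in the tag-only sample. The factors were GST-fused human transcription factors from yeast, captured on glutathione beads, DNA-barcoded and pooled with that sample. Pools were incubated with 200 nmole of a random double-stranded 16-mer DNA library in Tris/NaCl/DTT/glycerol buffer at room temperature for 30 min, then washed, crosslinked with 0.1% formaldehyde, proximity-ligated with BsaI/T4 ligase (1 h, 37 °C), PCR-amplified and sequenced on an Illumina NextSeq500.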

Assay [2] addresses T2, ELK1 (Homo sapiens, UniProt P19419 1-428).
T2 sequence: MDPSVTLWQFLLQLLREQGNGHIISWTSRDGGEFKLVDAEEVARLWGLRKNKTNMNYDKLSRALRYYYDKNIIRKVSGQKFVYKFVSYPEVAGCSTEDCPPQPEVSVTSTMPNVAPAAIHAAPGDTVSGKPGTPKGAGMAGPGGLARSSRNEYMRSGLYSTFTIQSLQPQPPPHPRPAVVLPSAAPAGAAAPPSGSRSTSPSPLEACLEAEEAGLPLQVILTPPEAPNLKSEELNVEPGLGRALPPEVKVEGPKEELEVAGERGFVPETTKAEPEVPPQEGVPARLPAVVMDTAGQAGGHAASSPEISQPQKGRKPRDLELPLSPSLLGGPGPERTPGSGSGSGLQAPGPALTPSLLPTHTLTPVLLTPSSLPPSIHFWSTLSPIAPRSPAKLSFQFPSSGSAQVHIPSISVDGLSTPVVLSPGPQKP
The conditions noted are these: protein: recombinant; tags: N-terminal GST; dsDNA, one strand shown. In a few lines: as §1

In assay [3] the target is T3, GABPA (Homo sapiens, UniProt Q06546 1-454).
T3 sequence: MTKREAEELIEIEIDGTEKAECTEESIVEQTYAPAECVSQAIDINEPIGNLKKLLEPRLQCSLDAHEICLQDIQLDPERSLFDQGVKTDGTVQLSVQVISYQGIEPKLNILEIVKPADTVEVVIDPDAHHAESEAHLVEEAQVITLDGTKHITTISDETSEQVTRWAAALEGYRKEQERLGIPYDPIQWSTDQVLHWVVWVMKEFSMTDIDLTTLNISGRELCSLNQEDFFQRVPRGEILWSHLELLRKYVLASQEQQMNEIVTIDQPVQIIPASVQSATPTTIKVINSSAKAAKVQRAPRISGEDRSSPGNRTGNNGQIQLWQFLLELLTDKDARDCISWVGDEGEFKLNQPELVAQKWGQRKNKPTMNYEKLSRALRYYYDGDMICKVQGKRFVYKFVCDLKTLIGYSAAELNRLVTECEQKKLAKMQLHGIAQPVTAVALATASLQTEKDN
The following applies: protein: recombinant; tags: N-terminal GST; dsDNA, one strand shown. In a few lines: as §1

Assay [4] addresses T4, ERG (Homo sapiens, UniProt P11308 1-479).
T4 sequence: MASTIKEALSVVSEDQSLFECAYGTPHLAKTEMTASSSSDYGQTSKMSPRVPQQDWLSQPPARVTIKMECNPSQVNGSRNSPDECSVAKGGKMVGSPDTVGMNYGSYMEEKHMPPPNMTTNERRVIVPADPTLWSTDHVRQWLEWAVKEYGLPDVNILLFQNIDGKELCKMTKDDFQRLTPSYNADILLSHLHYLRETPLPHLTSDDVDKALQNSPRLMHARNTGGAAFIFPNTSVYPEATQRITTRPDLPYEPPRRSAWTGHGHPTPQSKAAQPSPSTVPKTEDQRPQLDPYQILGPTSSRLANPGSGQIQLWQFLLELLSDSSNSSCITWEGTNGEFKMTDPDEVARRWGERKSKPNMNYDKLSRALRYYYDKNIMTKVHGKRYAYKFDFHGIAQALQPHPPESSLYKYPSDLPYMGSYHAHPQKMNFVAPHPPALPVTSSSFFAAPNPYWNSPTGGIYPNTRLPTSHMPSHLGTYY
The conditions noted are these: protein: recombinant; tags: N-terminal GST; dsDNA, one strand shown. In a few lines: as §1

Assay [5] concerns the target ELF1 (Homo sapiens, UniProt P32519 1-619). The following applies: protein: recombinant; tags: N-terminal GST; dsDNA, one strand shown. In a few lines: as §1
Assay [6] has as its target T5, EHF (Homo sapiens, UniProt Q9NZC4 1-300).
T5 sequence: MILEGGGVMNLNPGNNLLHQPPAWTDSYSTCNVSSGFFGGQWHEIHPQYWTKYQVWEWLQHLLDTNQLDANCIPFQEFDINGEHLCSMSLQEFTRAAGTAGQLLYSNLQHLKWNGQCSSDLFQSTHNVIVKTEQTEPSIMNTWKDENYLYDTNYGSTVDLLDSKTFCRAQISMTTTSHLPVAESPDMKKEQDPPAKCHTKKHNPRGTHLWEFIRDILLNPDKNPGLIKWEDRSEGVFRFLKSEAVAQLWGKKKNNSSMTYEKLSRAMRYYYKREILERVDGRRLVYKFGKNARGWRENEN
The conditions noted are these: protein: recombinant; tags: N-terminal GST; dsDNA, one strand shown. In a few lines:
as §1

Assay [7] has as its target SPI1 (Homo sapiens, UniProt P17947 1-270). The conditions noted are these: protein: recombinant; tags: N-terminal GST; dsDNA, one strand shown. In a few lines:
as §1

In assay [8] the target is SPIB (Homo sapiens, UniProt Q01892 1-262). The following applies: protein: recombinant; tags: N-terminal GST; dsDNA, one strand shown. In a few lines:
as §1

Assay [9] has as its target T6, ELK3 (Homo sapiens, UniProt P41970 1-407).
T6 sequence: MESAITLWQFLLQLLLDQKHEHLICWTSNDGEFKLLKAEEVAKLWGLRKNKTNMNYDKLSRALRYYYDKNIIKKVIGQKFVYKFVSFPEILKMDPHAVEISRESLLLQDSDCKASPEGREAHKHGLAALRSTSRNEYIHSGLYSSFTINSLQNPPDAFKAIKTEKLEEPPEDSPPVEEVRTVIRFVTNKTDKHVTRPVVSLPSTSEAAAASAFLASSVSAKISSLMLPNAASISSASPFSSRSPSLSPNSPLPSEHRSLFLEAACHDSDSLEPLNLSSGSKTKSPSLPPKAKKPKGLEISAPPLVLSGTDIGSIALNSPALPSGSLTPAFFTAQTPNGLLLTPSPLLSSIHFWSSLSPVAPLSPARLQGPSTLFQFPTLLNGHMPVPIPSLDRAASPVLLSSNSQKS
The following applies: protein: recombinant; tags: N-terminal GST; dsDNA, one strand shown. In a few lines: as §1

In assay [10] the target is T7, FEV (Homo sapiens, UniProt Q99581 1-238).
T7 sequence: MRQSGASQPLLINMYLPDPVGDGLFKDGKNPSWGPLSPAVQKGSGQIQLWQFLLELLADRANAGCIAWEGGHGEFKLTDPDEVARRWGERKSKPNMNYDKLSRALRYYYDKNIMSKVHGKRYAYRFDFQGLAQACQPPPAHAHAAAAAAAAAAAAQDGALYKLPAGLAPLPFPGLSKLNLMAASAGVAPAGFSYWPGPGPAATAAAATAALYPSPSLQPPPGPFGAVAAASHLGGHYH
The following applies: protein: recombinant; tags: N-terminal GST; dsDNA, one strand shown. In a few lines: as §1

Assay [11] has as its target ETV5 (Homo sapiens, UniProt P41161 1-510). The conditions noted are these: protein: recombinant; tags: N-terminal GST; dsDNA, one strand shown. In a few lines:
as §1

The target in assay [12] is HSF1 (Homo sapiens, UniProt Q00613 1-529). The following applies: protein: recombinant; tags: N-terminal GST; chain copies: 3; dsDNA, one strand shown. In a few lines: as §1
Chain of HSF1 (Q00613 whole entry): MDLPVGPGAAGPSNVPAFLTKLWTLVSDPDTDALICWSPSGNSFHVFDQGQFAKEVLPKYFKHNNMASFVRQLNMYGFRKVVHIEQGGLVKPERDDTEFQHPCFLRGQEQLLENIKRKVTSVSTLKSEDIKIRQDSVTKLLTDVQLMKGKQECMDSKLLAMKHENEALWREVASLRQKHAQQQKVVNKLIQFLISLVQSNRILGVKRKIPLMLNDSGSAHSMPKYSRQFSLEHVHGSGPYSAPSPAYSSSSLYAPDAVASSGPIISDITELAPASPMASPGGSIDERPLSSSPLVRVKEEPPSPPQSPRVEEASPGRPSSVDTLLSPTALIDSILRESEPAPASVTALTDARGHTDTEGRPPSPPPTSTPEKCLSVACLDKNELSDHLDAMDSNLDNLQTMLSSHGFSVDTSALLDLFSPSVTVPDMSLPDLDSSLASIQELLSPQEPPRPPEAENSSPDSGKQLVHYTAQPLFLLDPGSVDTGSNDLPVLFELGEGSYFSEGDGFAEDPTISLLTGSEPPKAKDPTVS
The target of assay [13] is T8, SPIC (Homo sapiens, UniProt Q8N5J4 1-248).
T8 sequence: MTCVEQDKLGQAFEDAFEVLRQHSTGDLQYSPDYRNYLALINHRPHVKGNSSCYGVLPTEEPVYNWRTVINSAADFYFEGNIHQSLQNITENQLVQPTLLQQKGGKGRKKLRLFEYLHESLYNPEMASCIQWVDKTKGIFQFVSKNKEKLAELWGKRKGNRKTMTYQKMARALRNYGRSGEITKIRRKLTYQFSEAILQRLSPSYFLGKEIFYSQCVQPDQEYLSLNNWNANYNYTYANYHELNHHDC
The following applies: protein: recombinant; tags: N-terminal GST; dsDNA, one strand shown. In a few lines: as §1

Assay [14] addresses ELF4 (Homo sapiens, UniProt Q99607 1-663). The following applies: protein: recombinant; tags: N-terminal GST; dsDNA, one strand shown. In a few lines: as §1
The target of assay [15] is T9, ELK4 (Homo sapiens, UniProt P28324-2 1-405).
T9 sequence: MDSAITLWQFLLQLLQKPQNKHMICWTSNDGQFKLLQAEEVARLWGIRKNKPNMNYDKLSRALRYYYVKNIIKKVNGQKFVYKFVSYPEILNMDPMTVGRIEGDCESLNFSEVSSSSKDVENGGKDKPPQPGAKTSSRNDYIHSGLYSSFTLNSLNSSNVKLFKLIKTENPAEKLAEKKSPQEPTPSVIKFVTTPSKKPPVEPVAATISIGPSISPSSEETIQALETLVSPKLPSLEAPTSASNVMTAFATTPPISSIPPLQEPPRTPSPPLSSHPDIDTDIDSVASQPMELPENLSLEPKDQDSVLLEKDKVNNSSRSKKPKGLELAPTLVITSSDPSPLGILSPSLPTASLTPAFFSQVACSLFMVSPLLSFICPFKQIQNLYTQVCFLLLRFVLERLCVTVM
The conditions noted are these: protein: recombinant; tags: N-terminal GST; dsDNA, one strand shown. In a few lines:
as §1

Assay [16] deals with T10, ETV2 (Homo sapiens, UniProt O00321 1-342).
T10 sequence: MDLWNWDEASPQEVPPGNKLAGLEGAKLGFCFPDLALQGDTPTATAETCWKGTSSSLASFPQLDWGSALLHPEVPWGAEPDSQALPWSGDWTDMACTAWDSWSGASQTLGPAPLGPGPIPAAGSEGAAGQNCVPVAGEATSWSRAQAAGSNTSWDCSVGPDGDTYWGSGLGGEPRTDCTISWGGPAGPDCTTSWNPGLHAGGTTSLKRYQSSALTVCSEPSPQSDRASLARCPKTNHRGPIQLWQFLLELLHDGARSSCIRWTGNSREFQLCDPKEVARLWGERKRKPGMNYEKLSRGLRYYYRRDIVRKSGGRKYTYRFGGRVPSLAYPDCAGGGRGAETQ
The conditions noted are these: protein: recombinant; tags: N-terminal GST; dsDNA, one strand shown. In a few lines:
as §1

Assay [17] concerns the target T11, ELF3 (Homo sapiens, UniProt P78545 1-371).
T11 sequence: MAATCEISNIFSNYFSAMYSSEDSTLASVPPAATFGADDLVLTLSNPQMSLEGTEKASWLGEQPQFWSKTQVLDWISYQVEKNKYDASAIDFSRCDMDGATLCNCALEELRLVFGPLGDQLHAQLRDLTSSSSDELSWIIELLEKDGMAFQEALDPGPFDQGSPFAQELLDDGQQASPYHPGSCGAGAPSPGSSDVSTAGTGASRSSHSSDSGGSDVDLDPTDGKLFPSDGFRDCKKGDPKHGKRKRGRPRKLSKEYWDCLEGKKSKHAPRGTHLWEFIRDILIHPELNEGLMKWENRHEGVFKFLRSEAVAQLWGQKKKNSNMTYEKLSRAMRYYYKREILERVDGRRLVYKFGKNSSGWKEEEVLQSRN
The conditions noted are these: protein: recombinant; tags: N-terminal GST; dsDNA, one strand shown. In a few lines:
as §1

Assay [18] has as its target CRX (Homo sapiens, UniProt O43186 1-299). The conditions noted are these: protein: recombinant; tags: N-terminal GST; dsDNA, one strand shown. In a few lines: as §1
Assay [19] deals with ETV1 (Homo sapiens, UniProt P50549 1-477). The following applies: protein: recombinant; tags: N-terminal GST; dsDNA, one strand shown. In a few lines:
as §1

Chain of CRX (O43186 whole entry): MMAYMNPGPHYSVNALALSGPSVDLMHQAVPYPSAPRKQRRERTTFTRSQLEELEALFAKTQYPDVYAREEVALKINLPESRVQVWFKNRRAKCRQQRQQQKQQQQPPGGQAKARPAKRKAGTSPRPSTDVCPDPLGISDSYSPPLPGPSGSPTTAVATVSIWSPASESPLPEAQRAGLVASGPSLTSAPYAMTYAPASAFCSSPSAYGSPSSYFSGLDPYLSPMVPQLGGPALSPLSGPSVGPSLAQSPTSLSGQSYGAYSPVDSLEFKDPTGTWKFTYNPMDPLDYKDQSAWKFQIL
Chain of ETV5 (P41161 whole entry): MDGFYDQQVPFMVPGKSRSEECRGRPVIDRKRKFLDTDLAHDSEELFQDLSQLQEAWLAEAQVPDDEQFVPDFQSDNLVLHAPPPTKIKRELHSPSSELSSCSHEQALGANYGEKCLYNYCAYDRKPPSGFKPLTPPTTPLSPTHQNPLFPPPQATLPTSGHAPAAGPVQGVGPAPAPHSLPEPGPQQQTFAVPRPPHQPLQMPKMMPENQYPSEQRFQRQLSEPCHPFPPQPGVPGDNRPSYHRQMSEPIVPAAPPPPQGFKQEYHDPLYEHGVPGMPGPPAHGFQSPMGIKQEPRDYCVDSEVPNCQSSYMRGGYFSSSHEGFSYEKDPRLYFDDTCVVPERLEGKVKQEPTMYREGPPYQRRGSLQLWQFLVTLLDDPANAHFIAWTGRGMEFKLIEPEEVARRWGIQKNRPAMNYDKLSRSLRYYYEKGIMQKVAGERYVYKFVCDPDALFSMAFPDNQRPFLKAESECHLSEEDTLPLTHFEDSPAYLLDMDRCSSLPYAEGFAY
Chain of ELF1 (P32519 whole entry): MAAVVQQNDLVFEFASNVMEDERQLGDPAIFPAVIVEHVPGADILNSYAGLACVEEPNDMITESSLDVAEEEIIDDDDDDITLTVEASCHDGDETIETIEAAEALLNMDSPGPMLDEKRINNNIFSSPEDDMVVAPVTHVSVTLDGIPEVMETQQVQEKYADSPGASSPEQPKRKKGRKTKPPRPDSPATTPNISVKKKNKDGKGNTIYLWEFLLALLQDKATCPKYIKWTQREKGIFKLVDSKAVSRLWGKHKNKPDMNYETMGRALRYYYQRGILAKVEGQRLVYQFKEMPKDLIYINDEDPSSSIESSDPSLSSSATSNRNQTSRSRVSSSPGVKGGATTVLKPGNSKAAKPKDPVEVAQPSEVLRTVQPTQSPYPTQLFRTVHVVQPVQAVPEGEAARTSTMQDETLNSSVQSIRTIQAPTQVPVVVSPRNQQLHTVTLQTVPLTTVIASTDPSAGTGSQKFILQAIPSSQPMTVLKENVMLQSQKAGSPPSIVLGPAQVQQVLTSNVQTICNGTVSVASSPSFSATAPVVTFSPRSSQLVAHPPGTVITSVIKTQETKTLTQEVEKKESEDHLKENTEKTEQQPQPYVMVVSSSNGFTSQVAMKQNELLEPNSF
Chain of SPIB (Q01892 whole entry): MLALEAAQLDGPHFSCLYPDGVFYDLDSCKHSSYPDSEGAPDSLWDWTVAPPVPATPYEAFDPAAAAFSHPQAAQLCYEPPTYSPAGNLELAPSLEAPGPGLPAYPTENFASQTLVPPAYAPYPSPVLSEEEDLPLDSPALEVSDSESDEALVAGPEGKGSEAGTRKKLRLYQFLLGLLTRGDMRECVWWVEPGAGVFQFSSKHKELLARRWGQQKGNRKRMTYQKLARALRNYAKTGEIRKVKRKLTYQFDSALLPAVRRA
Chain of ETV1 (P50549 whole entry): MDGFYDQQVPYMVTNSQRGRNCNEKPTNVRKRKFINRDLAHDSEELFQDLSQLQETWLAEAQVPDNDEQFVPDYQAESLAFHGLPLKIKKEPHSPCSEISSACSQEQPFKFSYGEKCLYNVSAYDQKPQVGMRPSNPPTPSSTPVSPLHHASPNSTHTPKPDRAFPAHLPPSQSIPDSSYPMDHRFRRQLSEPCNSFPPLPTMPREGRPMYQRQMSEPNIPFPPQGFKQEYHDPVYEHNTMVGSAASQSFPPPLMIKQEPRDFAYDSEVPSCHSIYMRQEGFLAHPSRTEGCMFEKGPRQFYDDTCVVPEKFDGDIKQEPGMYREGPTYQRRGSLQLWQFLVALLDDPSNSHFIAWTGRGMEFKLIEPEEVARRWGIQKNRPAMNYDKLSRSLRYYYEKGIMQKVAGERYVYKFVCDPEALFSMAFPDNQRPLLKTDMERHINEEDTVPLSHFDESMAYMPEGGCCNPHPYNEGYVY
Chain of ELF4 (Q99607 whole entry): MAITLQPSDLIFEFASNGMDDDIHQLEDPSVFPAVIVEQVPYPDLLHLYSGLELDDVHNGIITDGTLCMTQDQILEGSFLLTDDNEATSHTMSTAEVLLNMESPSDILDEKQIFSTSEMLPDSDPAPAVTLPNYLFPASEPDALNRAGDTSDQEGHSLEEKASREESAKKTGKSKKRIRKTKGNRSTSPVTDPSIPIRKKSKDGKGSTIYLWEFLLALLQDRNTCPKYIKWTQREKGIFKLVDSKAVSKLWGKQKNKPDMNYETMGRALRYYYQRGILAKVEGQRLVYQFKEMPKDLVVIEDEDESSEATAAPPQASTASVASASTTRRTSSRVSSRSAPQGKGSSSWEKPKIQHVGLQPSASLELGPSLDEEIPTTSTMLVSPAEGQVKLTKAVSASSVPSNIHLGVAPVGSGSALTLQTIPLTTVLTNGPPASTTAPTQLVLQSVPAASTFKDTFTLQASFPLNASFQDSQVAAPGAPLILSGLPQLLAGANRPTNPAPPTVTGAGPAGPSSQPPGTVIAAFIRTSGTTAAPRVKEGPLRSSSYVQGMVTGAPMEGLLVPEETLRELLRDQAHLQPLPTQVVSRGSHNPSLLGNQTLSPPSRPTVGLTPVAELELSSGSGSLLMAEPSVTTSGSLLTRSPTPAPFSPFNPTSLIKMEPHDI

CCCTCT: the binding signal in assay [1] was 1.31 fold enrichment (6-mer frequency, TF over GST control); in assay [2], 1.43 fold enrichment (6-mer frequency, TF over GST control); in assay [3], 1.37 fold enrichment (6-mer frequency, TF over GST control); in [4], 1.25 fold enrichment (6-mer frequency, TF over GST control); in [5], 1.28 fold enrichment (6-mer frequency, TF over GST control); in assay [6], 1.3 fold enrichment (6-mer frequency, TF over GST control). The binding signal in [7] is 1.28 fold enrichment (6-mer frequency, TF over GST control); in [8], 1.56 fold enrichment (6-mer frequency, TF over GST control); in assay [9], 1.51 fold enrichment (6-mer frequency, TF over GST control); in [10], 1.35 fold enrichment (6-mer frequency, TF over GST control); in assay [11] it was 1.33 fold enrichment (6-mer frequency, TF over GST control); in assay [12], 1.29 fold enrichment (6-mer frequency, TF over GST control). Besides, the binding signal in assay [13] is 1.14 fold enrichment (6-mer frequency, TF over GST control); in assay [14], 1.46 fold enrichment (6-mer frequency, TF over GST control); in assay [15], 1.6 fold enrichment (6-mer frequency, TF over GST control); in assay [16], 1.32 fold enrichment (6-mer frequency, TF over GST control); in assay [17], 1.34 fold enrichment (6-mer frequency, TF over GST control); in assay [18], 1.36 fold enrichment (6-mer frequency, TF over GST control). In addition, the binding signal in [19] was 1.25 fold enrichment (6-mer frequency, TF over GST control).
